# Measurements published in PMC7862700, “An all-to-all approach to the identification of sequence-specific readers for epigenetic DNA modifications on cytosine”.
# Tests used:
# Assay in all cases: DAPPL (digital affinity profiling via proximity ligation, sequencing); 10 mM Tris-HCl pH 7.5, 50 mM NaCl, 1 mM DTT, 4% glycerol, room temperature, 30 min; GST-TFs on glutathione beads, 16-mer random dsDNA library, 0.1% formaldehyde crosslink after washing; high values mean tight binding
# FEV = target: T1, FEV (Homo sapiens, UniProt Q99581 1-238); details: protein: recombinant; tags: N-terminal GST; dsDNA, one strand shown
# T1 sequence: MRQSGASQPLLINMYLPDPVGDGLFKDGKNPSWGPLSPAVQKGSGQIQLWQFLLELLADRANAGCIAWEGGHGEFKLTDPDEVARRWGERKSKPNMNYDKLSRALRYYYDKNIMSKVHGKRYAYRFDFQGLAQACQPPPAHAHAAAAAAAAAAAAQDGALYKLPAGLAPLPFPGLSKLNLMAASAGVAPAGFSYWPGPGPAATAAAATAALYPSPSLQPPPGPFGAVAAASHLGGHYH
# Summary of the method: (§1)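 Beads coated with glutathione captured GST-fused human transcription factors that had been expressed in yeast, and the factors were then given DNA barcodes and pooled with a tag-only sample. The pools were incubated with 200 nmole of a random double-stranded 16-mer DNA library in Tris/NaCl/DTT/glycerol buffer for 30 min at room temperature, washed, crosslinked with 0.1% formaldehyde and proximity-ligated with BsaI/T4 ligase at 37 °C for 1 h. PCR amplification and Illumina NextSeq500 sequencing came last. Binding signal is each hexamer's read frequency for a factor divided by its frequency for the tag-only sample.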
# ETV5 = ETV5 (Homo sapiens, UniProt P41161 1-510); details: protein: recombinant; tags: N-terminal GST; dsDNA, one strand shown
# Summary of the method: as §1
# HSF1 = HSF1 (Homo sapiens, UniProt Q00613 1-529); details: protein: recombinant; tags: N-terminal GST; chain copies: 3; dsDNA, one strand shown
# Summary of the method: as §1
# SPIC = target: T2, SPIC (Homo sapiens, UniProt Q8N5J4 1-248); details: protein: recombinant; tags: N-terminal GST; dsDNA, one strand shown
# T2 sequence: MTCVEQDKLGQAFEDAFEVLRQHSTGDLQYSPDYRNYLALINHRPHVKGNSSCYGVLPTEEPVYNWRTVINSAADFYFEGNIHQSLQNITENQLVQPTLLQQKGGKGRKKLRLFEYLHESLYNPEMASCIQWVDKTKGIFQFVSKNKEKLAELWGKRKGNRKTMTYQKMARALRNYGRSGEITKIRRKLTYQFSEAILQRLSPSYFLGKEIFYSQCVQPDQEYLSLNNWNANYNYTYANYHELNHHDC
# Summary of the method: as §1
# ELF4 = ELF4 (Homo sapiens, UniProt Q99607 1-663); details: protein: recombinant; tags: N-terminal GST; dsDNA, one strand shown
# Summary of the method: as §1
# ELK4 = target: T3, ELK4 (Homo sapiens, UniProt P28324-2 1-405); details: protein: recombinant; tags: N-terminal GST; dsDNA, one strand shown
# T3 sequence: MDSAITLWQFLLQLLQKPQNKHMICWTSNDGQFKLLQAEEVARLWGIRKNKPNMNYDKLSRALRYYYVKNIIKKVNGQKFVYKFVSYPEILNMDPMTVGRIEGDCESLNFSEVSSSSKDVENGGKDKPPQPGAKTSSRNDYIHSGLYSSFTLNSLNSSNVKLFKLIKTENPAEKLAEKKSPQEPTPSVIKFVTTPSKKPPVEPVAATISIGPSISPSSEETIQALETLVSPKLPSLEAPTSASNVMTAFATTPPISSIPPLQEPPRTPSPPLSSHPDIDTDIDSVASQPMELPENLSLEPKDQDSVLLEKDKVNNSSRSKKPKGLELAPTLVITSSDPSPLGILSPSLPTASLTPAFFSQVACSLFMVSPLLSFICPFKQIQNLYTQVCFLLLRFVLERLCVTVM
# Summary of the method: as §1
# ETV2 = target: T4, ETV2 (Homo sapiens, UniProt O00321 1-342); details: protein: recombinant; tags: N-terminal GST; dsDNA, one strand shown
# T4 sequence: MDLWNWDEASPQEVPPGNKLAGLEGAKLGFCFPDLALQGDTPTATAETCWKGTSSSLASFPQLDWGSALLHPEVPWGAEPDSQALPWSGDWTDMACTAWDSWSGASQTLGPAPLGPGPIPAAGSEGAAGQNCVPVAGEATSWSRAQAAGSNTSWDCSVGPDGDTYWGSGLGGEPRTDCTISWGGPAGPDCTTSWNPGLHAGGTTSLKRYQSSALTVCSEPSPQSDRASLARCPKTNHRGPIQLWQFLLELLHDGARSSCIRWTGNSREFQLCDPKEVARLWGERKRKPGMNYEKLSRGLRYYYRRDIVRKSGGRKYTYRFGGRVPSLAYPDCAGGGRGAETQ
# Summary of the method: as §1
# ELF3 = target: T5, ELF3 (Homo sapiens, UniProt P78545 1-371); details: protein: recombinant; tags: N-terminal GST; dsDNA, one strand shown
# T5 sequence: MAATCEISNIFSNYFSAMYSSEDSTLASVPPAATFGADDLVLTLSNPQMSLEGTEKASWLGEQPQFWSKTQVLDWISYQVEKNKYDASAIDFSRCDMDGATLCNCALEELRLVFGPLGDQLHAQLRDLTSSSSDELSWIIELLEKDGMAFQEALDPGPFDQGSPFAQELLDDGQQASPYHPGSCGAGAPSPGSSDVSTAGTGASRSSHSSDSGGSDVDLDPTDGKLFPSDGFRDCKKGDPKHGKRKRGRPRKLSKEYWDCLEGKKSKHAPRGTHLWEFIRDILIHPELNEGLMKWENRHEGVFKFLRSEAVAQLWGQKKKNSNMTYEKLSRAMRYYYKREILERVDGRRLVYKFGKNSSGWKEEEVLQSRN
# Summary of the method: as §1
# CRX = CRX (Homo sapiens, UniProt O43186 1-299); details: protein: recombinant; tags: N-terminal GST; dsDNA, one strand shown
# Summary of the method: as §1
# ETV1 = ETV1 (Homo sapiens, UniProt P50549 1-477); details: protein: recombinant; tags: N-terminal GST; dsDNA, one strand shown
# Summary of the method: as §1
# ERF = target: T6, ERF (Homo sapiens, UniProt P50548 1-548); details: protein: recombinant; tags: N-terminal GST; dsDNA, one strand shown
# T6 sequence: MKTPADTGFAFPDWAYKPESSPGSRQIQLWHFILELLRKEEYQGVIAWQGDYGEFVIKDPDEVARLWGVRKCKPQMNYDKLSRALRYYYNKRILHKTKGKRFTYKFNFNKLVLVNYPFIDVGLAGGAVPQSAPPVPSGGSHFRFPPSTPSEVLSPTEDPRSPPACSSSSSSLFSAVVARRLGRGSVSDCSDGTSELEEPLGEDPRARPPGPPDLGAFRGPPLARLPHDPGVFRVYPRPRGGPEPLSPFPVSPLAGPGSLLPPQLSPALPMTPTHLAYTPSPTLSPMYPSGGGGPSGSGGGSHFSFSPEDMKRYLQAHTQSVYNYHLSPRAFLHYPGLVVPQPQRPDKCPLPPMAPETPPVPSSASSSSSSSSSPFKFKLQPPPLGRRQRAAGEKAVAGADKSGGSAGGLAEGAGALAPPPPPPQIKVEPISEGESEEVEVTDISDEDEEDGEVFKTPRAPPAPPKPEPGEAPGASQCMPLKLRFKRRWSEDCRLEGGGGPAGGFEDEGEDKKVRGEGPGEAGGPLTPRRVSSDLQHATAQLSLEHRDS
# Summary of the method: as §1
# ETV3L = target: T7, ETV3L (Homo sapiens, UniProt Q6ZN32 1-361); details: protein: recombinant; tags: N-terminal GST; dsDNA, one strand shown
# T7 sequence: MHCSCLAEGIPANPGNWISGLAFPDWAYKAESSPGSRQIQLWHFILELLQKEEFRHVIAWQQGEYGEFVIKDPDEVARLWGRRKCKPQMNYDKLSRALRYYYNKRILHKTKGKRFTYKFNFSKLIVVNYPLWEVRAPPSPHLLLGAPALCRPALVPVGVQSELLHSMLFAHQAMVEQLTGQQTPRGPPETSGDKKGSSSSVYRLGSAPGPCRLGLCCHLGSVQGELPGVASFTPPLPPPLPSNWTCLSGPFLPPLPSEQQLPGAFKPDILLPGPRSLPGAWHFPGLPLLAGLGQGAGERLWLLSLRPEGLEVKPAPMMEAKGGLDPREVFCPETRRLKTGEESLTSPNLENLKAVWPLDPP
# Summary of the method: as §1
# ETS2 = target: T8, ETS2 (Homo sapiens, UniProt P15036 1-469); details: protein: recombinant; tags: N-terminal GST; dsDNA, one strand shown
# T8 sequence: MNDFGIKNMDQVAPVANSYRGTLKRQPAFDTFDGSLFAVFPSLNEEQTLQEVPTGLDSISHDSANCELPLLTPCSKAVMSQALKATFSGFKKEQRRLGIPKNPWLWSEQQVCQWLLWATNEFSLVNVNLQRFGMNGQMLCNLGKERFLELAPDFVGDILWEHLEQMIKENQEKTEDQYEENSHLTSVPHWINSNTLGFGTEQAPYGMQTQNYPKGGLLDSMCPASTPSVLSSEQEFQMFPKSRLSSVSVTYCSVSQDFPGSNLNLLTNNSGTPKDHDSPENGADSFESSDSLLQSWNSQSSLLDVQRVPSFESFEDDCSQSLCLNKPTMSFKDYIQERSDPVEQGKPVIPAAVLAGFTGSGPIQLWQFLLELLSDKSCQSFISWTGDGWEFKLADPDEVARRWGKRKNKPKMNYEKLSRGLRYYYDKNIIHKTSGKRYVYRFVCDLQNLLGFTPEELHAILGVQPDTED
# Summary of the method: as §1
# SPDEF = target: T9, SPDEF (Homo sapiens, UniProt O95238 1-335); details: protein: recombinant; tags: N-terminal GST; dsDNA, one strand shown
# T9 sequence: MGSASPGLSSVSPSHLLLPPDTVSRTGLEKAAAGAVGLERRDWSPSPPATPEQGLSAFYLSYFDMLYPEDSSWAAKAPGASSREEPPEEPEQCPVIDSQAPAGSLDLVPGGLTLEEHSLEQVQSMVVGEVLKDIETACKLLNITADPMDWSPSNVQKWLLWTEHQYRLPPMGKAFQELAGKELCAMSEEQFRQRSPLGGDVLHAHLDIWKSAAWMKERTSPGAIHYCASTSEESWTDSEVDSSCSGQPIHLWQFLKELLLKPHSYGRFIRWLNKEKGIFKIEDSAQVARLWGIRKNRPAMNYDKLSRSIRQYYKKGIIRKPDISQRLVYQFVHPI
# Summary of the method: as §1
# ETV7 = target: T10, ETV7 (Homo sapiens, UniProt Q9Y603 1-341); details: protein: recombinant; tags: N-terminal GST; dsDNA, one strand shown
# T10 sequence: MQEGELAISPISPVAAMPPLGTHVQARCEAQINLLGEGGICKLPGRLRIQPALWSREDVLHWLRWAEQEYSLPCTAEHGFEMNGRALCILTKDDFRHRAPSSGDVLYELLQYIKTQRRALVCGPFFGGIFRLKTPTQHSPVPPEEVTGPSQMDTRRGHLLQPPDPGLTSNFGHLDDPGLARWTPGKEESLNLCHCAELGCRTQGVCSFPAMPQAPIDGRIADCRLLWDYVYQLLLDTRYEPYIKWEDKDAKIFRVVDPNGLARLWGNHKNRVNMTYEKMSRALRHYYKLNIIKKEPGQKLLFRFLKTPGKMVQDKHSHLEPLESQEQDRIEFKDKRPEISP
# Summary of the method: as §1
# ELF5 = target: T11, ELF5 (Homo sapiens, UniProt Q9UKW6-2 1-255); details: protein: recombinant; tags: N-terminal GST; dsDNA, one strand shown
# T11 sequence: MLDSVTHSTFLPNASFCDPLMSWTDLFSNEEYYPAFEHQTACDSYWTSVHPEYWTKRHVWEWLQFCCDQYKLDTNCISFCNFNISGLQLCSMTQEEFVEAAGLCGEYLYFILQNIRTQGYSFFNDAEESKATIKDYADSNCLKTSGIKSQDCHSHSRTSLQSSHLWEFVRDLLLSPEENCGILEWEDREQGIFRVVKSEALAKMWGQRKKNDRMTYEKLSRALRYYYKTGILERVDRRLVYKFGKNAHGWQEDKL
# Summary of the method: as §1
# ETV3 = target: T12, ETV3 (Homo sapiens, UniProt P41162-2 1-143); details: protein: recombinant; tags: N-terminal GST; dsDNA, one strand shown
# T12 sequence: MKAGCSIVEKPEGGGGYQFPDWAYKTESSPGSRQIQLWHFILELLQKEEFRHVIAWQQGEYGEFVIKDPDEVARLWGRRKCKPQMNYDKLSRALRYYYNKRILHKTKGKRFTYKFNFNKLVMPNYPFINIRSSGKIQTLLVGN
# Summary of the method: as §1
# ETV6 = ETV6 (Homo sapiens, UniProt P41212 1-452); details: protein: recombinant; tags: N-terminal GST; dsDNA, one strand shown
# Summary of the method: as §1
# Sequence of ETV6 (P41212 whole entry): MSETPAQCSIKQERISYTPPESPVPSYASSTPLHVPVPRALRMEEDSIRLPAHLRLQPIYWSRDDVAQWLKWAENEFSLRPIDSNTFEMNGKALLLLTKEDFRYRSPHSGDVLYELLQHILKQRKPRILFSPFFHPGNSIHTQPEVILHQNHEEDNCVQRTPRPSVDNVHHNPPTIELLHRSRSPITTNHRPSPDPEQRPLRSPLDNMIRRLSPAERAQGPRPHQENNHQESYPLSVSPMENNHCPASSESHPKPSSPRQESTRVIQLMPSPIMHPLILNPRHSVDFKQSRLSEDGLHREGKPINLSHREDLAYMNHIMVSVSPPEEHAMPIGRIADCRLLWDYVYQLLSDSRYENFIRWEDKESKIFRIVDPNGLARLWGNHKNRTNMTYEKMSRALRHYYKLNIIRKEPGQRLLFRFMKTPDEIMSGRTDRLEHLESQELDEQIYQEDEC
# Sequence of ELF4 (Q99607 whole entry): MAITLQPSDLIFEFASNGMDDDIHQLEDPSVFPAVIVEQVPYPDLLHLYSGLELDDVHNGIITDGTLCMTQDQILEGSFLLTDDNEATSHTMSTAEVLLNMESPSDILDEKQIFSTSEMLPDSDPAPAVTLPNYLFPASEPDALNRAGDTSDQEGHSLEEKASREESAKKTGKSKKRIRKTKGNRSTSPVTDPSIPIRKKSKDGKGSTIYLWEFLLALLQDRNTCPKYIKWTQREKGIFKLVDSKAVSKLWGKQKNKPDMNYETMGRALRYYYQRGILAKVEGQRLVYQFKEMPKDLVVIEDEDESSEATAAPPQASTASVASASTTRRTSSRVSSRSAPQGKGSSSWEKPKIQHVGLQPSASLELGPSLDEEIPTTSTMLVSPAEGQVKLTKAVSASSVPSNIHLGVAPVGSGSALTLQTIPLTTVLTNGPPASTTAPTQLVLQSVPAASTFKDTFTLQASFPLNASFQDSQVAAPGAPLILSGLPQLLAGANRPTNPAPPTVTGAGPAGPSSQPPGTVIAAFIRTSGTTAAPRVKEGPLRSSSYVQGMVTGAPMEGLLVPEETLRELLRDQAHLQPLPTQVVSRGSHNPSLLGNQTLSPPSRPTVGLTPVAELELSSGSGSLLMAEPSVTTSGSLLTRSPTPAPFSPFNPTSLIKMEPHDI
# Sequence of ETV5 (P41161 whole entry): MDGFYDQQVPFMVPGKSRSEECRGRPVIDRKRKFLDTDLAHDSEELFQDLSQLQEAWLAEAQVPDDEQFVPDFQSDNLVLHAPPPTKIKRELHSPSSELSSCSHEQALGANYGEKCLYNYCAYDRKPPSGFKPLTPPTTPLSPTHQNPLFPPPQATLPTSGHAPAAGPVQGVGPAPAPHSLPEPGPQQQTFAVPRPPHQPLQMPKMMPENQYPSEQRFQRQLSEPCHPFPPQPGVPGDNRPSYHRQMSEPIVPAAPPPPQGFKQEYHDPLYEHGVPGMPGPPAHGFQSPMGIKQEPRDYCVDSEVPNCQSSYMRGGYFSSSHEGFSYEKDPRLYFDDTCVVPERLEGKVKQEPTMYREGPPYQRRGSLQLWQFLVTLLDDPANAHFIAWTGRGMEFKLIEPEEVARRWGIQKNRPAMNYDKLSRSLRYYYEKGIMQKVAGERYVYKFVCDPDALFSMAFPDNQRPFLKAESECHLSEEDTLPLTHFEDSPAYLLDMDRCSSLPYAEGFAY
# Sequence of HSF1 (Q00613 whole entry): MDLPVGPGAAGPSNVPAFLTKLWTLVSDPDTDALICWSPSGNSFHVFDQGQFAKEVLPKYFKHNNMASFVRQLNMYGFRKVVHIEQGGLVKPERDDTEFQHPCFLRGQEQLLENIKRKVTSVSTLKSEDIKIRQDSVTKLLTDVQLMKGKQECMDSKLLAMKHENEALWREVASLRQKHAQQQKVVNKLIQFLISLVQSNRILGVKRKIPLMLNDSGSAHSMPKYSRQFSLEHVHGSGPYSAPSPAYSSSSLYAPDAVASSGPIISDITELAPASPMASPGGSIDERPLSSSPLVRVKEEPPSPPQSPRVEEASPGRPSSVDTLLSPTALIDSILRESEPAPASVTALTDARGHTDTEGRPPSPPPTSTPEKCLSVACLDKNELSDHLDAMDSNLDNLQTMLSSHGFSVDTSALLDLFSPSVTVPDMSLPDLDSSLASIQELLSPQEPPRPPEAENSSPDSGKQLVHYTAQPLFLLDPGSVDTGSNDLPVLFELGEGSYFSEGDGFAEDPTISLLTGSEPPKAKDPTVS
# Sequence of ETV1 (P50549 whole entry): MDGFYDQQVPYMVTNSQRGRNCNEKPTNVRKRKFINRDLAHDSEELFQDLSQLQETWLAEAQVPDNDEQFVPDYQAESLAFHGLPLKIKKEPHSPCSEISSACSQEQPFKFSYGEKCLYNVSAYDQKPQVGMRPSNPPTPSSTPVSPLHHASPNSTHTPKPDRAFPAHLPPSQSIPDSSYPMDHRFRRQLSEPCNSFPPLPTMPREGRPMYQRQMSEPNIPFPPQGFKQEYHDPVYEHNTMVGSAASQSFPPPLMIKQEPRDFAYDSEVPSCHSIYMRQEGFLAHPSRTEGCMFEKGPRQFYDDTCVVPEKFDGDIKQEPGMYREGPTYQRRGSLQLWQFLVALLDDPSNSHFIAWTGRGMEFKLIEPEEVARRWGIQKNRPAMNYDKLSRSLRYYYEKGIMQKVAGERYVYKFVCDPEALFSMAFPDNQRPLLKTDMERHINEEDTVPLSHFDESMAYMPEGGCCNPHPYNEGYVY
# Sequence of CRX (O43186 whole entry): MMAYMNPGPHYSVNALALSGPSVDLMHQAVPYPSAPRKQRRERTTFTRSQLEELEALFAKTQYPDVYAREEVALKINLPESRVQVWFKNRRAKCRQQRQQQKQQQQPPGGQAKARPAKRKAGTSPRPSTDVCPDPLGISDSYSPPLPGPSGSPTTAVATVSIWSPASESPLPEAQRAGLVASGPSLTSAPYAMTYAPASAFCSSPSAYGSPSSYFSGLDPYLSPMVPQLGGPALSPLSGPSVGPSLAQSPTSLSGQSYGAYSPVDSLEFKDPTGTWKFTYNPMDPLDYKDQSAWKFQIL
sequence,measurement,setting,value
GCTGTA,binding signal,FEV,"1.15 fold enrichment (6-mer frequency, TF over GST control)"
same,binding signal,ETV5,"1.06 fold enrichment (6-mer frequency, TF over GST control)"
same,binding signal,HSF1,"1 fold enrichment (6-mer frequency, TF over GST control)"
same,binding signal,SPIC,"1.36 fold enrichment (6-mer frequency, TF over GST control)"
same,binding signal,ELF4,"1.08 fold enrichment (6-mer frequency, TF over GST control)"
same,binding signal,ELK4,"1.09 fold enrichment (6-mer frequency, TF over GST control)"
same,binding signal,ETV2,"1.08 fold enrichment (6-mer frequency, TF over GST control)"
same,binding signal,ELF3,"1.07 fold enrichment (6-mer frequency, TF over GST control)"
same,binding signal,CRX,"1.02 fold enrichment (6-mer frequency, TF over GST control)"
same,binding signal,ETV1,"1.06 fold enrichment (6-mer frequency, TF over GST control)"
same,binding signal,ERF,"1.24 fold enrichment (6-mer frequency, TF over GST control)"
same,binding signal,ETV3L,"1.02 fold enrichment (6-mer frequency, TF over GST control)"
same,binding signal,ETS2,"1.1 fold enrichment (6-mer frequency, TF over GST control)"
same,binding signal,SPDEF,"1.12 fold enrichment (6-mer frequency, TF over GST control)"
same,binding signal,ETV7,"1.09 fold enrichment (6-mer frequency, TF over GST control)"
same,binding signal,ELF5,"1.07 fold enrichment (6-mer frequency, TF over GST control)"
same,binding signal,ETV3,"1.08 fold enrichment (6-mer frequency, TF over GST control)"
same,binding signal,ETV6,"1.13 fold enrichment (6-mer frequency, TF over GST control)"
